Assay results from PubChem BioAssay.
Activity calls are given as the source filed them.

Assay: growth of efflux-deficient E. coli DRC39 – strain DRC39, OD650, 48 h, E. coli filamentation inducers, primary screen (AID 1179);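 note: screen aims at cell division blockers that make cells filament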
Conditions: E. coli DRC39 delta-acrAB growth, higher = more signal, called active from +8 up or from −8 down

z-score, inactive:
CN1C(=O)[C@]2(CCS(=O)(=O)c3ccccc3)N=C(c3ccc(OCCCO)cc3)O[C@@H]2c2ccccc21 -0.687
C=CCC(OC(C)=O)[C@@H]1[C@@H](N(Cc2cccc3ccccc23)C(=O)c2cccc3ccccc23)c2cc(OCCCO)ccc2N1C(=O)Cc1ccc2ccccc2c1 (some centres not stated) 0.334
CCCCNC(=O)c1ccc(C#C[Si](C)(C)C)c(OC(C)=O)c1 -0.925
CCOC(=O)C1=CC[C@@H](c2ccccc2Cl)N(S(=O)(=O)c2ccc(C)cc2)[C@H]1c1cccc(OC)c1 -0.679
Cc1ccc(F)cc1S(=O)(=O)N[C@@H]1CCN(Cc2ccc3c(c2)OCO3)C1 -2.33
C#CCN(C/C=C/c1ccccc1)[C@H](CO[Si](C)(C)C(C)(C)C)c1ccccc1 -1.59
N[C@@H](Cc1ccccc1)Cn1cc(C2(O)CCCCC2)nn1 -0.607
COCCOC(=O)N1C(=O)[C@@]2(c3cc(C#CCC(C(=O)OC)C(=O)OC)ccc31)[C@H](c1ccc(OCCO)cc1)N1[C@H](c3ccccc3)[C@H](c3ccccc3)OC(=O)[C@H]1[C@@H]2C(=O)N1CCCCCCC1 0.0786
COc1ccc(NC(=O)O[C@H]2[C@H](OC(=O)Nc3ccc4c(c3)OCO4)[C@H](OC(=O)Nc3ccc4c(c3)OCO4)[C@@H](OC)O[C@@H]2CO)cc1 0.18
COc1ccc(NN2C(C(O)c3cc(C(F)(F)F)cc(C(F)(F)F)c3)C=CC3C(=O)N(C4CCCCC4)C(=O)C32)cc1 (configuration not stated) 0.372
COCCOC(=O)N1C(=O)[C@@]2(c3cc(C#Cc4ccc(OC)cc4)ccc31)[C@H](C(=O)Nc1nc3ccccc3s1)[C@H]1C(=O)O[C@H](c3ccccc3)[C@H](c3ccccc3)N1[C@@H]2c1ccccc1OCCO 0.376
C=C(COC)/C(=C/C[C@H](OC(=O)c1ccncc1)c1ccc(OCCO)cc1)c1cc(C(=O)OC)ccc1OC 0.33
COc1ccc([Si](C)(C)[C@H]2[C@H](CCO)O[C@@]3(C(=O)N(Cc4ccccc4)c4ccc(N(C=O)c5ccccc5)cc43)[C@@H]2C)cc1 0.733
C=CC[C@]1(C(=O)OC)N=C(c2ccc(OCCCO)cc2)O[C@H]1c1ccccc1N=[N+]=[N-] -1.12
COc1ccccc1CN1C(=O)c2ccccc2[C@](Cc2ccccc2I)(C(=O)NCCCN(C)C)[C@@H]1c1ccc(CO)cc1 -2.71
CC1CC/C=C\[C@H]2OC34C=CCN(c5ccc(Cl)cc5)C(=O)[C@H]3N(CCCO)C(=O)[C@]4(C)C2C(=O)O1 (some centres not stated) -0.801
CC[C@H](C)C(=O)O[C@H]1CC[C@]2(C)C3=C(CCC2C1(C)C)[C@]1(C)CC[C@H]([C@H](C)CCCC(C)C)[C@@]1(C)CC3 (some centres not stated) 1.47
CCOC(=O)C[C@H]1[C@H](OC(=O)c2cc3ccccc3oc2=O)[C@@H](NC(=O)C2CCCCC2)c2cc(OCCCO)ccc2N1C(=O)Cc1ccc(OC)cc1 -1.1
CC(C)C(=C=CC[C@@H](O)c1cccc(OCCO)c1)CCO 0.423
C=C(COC)/C(=C/C[C@H](OC(=O)c1ccncc1)c1cccc(OCCO)c1)c1cnc2ccccc2c1 -0.199
CC(C)CNC(=O)[C@@H]1c2ccccc2C(=O)N(Cc2ccccc2)[C@H]1c1ccc(CO)cc1 0.0254
C=C(COC)C(=O)CC[C@@H](OC(C)=O)c1ccc(OCCO)cc1 -0.432
CCCCC(=C=CC[C@H](O)c1ccc(OCCO)cc1)C[C@H](O)c1ccccn1 0.949
CC(C)c1ccc(NN2C(C(O)C(C)C)C=CC3C(=O)N(c4ccccc4)C(=O)C32)cc1 (configuration not stated) -0.303
COCCOC(=O)N1C(=O)[C@@]2(c3cc(C#CC4=CCCCC4)ccc31)[C@H](C(=O)N1CCN(c3ncccn3)CC1)[C@H]1C(=O)O[C@H](c3ccccc3)[C@H](c3ccccc3)N1[C@@H]2c1ccccc1OCCO -0.514
CC(C)C(=C=CC[C@@H](O)c1ccccc1OCCO)C[C@@H](O)c1cc(Cl)cc(Cl)c1O -0.796
COc1ccc(C(O)C2C=CC3C(=O)N(C)C(=O)C3N2Nc2ccc([N+](=O)[O-])cc2[N+](=O)[O-])cc1OCc1ccccc1 (configuration not stated) -0.383
